From PubChem BioAssay (NCATS)
Results filed as inconclusive are left out. Where a call stands in place of a potency, no number is given. Calls of active or inactive are those of the source. Calls follow the shape of the dose curve; as a rule, active = well fitted inhibition curve with a large enough effect; inconclusive = small, poorly fitted or top-dose-only effect; inactive = no such curve, though single readings can be large or run the other way.

How the values were obtained:
[1] = tested on: Zika virus NS2B-NS3 protease (unlinked complex); test: Primary screen GU Rhodamine qHTS for Zika virus inhibitors: Unlinked NS2B-NS3 protease assay (AID 1347159); also: nearly all actives have a fitted effect of over 60% in size
How it was run: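 Noncovalent NS2B hydrophilic domain–NS3 protease domain complex (25 nM) preincubated 15 min at room temperature with compounds (up to 114 microM) in 10 mM Tris-HCl pH 8.0, 0.01% Tween 20; 1.5 microM Rhodamine110 substrate added, fluorescence change over 15 min fitted to Hill equation.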

[2] = tested on: Zika virus NS2B-NS3 protease (linked construct); test: Primary screen NINDS Rhodamine qHTS for Zika virus inhibitors (AID 1347160); also: nearly all actives have a fitted effect of over 55% in size
How it was run: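 Purified linked NS2B-NS3 protease (NS2B hydrophilic domain joined to NS3 protease by flexible linker), 25 nM in 10 mM Tris-HCl pH 8.0, 0.01% Tween 20. Compounds titrated, 15 min preincubation at room temperature; 1.5 microM Rhodamine110 substrate, FITC fluorescence change over 15 min.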

| SMILES | Potency [1] | Potency [2] |
| --- | --- | --- |
| CC1(C)COC(=O)[C@@H]1O[C@@H]1O[C@H](CO)[C@@H](O)[C@H](O)[C@H]1O | inactive | inactive |
| Cc1ccc(C)c(S(=O)(=O)n2cnc3ccccc32)c1 | inactive | inactive |
| C/C=C(\C)C(=O)OC[C@H]1O[C@H](O[C@H]2O[C@H](CO)[C@@H](O)[C@H](O)[C@H]2O[C@@H]2O[C@H](CO)[C@@H](O)[C@H](O)[C@H]2O)[C@H](O[C@@H]2O[C@H](CO)[C@@H](O)[C@H](O)[C@H]2O)[C@@H](O)[C@@H]1O | inactive | inactive |
| Cc1c(O)cc2c(c1O)COC1(O)CCCOC21 (stereo not drawn) | inactive | inactive |
| C=C1CC[C@@]2(OC1)O[C@H]1CC3[C@@H]4CC=C5C[C@@H](O)C[C@@H](O[C@@H]6OC[C@H](O)[C@H](O)[C@H]6O[C@@H]6O[C@@H](C)[C@H](O)[C@@H](O)[C@H]6O)[C@]5(C)C4CC[C@]3(C)[C@H]1[C@@H]2C (stereo partly drawn) | inactive | inactive |
| O=C(OC[C@H]1O[C@H](O[C@]2(CO)O[C@H](CO)[C@@H](O)[C@@H]2O)[C@H](O)[C@@H](O)[C@@H]1O)c1ccc(O)cc1 | inactive | inactive |
| C/C(=C\CO)CC/C=C(\C)C(=O)O[C@@H]1O[C@H](CO)[C@@H](O)[C@H](O)[C@H]1O | inactive | inactive |
| CC1=CCC2C(C)(C)CCCC2(C)C1CC12OC1C(O)C(CO)=CC2O (stereo not drawn) | inactive | inactive |
| C=C(CCO)C(=O)OCC1OCC(OC(=O)C(=C)CCO[C@@H]2O[C@H](CO)[C@@H](O)[C@H](O)[C@H]2O)C(O)C1O (stereo partly drawn) | inactive | inactive |
